# Compounds without any hit were thinned out: in the full panel of roughly 79,000, 15% have a hit. Values without a mark were called inactive. The source made the active and inactive calls. Rule as the data show it: active = growth inhibition above about 70%; inactive = the rest.
# How the values were obtained:
# [1] = NCI Yeast Anticancer Drug Screen. Data for the rad50 strain (AID 155);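 also: 0% = growth of vehicle-only cultures of the same strain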; conditions: S. cerevisiae rad50 strain growth inhibition; at 50.0 µM; stronger effect = higher value
# Procedure, shortened: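 Compounds were tested on a yeast strain with an engineered DNA damage repair alteration; the reported value is growth inhibition normalised to vehicle treatment.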
# [2] = NCI Yeast Anticancer Drug Screen. Data for the mec2-1 strain (AID 157); conditions: S. cerevisiae mec2-1 strain, at 50.0 µM, stronger effect = higher value
# Procedure, shortened: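 Compounds were applied to mec2-1 yeast cells. Their growth was then compared with that of vehicle-treated cultures to give growth inhibition.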
# [3] = NCI Yeast Anticancer Drug Screen. Data for the sgs1 mgt1 strain (AID 161);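 also: 0% = growth of cultures given vehicle only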; conditions: S. cerevisiae sgs1 mgt1 strain, at 50.0 µM, stronger effect = higher value
# Procedure, shortened: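 This yeast growth screen uses a strain with defined DNA-repair lesions; compound-treated growth is compared with vehicle-treated growth.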
# [4] = NCI Yeast Anticancer Drug Screen. Data for the cln2 rad14 strain (AID 165);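 also: 0% = growth equal to vehicle treated cultures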; conditions: S. cerevisiae cln2 rad14 strain, at 50.0 µM, stronger effect = higher value
# Procedure, shortened: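 Strain: cln2 rad14 yeast, altered in cell cycle control and DNA damage repair. Read-out: growth inhibition vs vehicle.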
# [5] = NCI Yeast Anticancer Drug Screen. Data for the bub3 strain (AID 167); conditions: S. cerevisiae bub3 mutant strain, at 50.0 µM, stronger effect = higher value
# Procedure, shortened: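 Growth of a checkpoint-deficient yeast mutant is measured after compound exposure. Values represent inhibition relative to vehicle.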
# [6] = NCI Yeast Anticancer Drug Screen. Data for the mlh1 rad18 strain (AID 175); conditions: S. cerevisiae mlh1 rad18 strain growth inhibition; at 50.0 µM; stronger effect = higher value
# Procedure, shortened: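 A repair-deficient yeast strain is exposed to test compound, and growth is scored relative to vehicle-treated controls.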
SMILES,growth inhibition [1],growth inhibition [2],growth inhibition [3],growth inhibition [4],growth inhibition [5],growth inhibition [6]
CC1CC(C)c2ccccc21 (stereo unspecified),42.3%,27.4%,17.8%,39.3%,0.3%,2.4%
CCCCCC(=O)OCCOCCOC,33.7%,-2.9%,29.6%,0.25%,2.25%,29.3%
CCCCOC(=O)/C=C/c1ccc(OC(C)C)cc1,3.95%,-9%,-9.4%,-48.1%,19.9%,-10.4%
COc1ccc(OCc2nc3cc(C(F)(F)F)ccc3nc2-c2ccccc2)cc1,-2.65%,3.45%,11.2%,5.2%,25.9%,-70.4%
COc1cc(/C=C(\C#N)C(=O)c2ccccc2)ccc1O,-13.8%,-18.1%,-11.9%,5.4%,-27.5%,3.05%
CC(=O)Oc1ccc2c(c1)CC[C@@H]1C2[C@@H](O[N+](=O)[O-])C[C@@]2(C)C1CC[C@@H]2O (stereo partly specified),25.5%,43.3%,77.2% (active),62%,31.9%,57.8%
O=C1C(Cl)=C(N(C(=O)c2ccccc2)C(=O)c2ccccc2)C(=O)c2ccccc21,6.6%,-3.7%,83.2% (active),74% (active),86% (active),-51.6%
CC1CN=C(c2ccccn2)C(c2ccccn2)=N1 (stereo unspecified),4.85%,6.6%,14.5%,-1.1%,17.4%,10.2%
COc1ccc(-c2c(C#N)c(S)n(C3OC(COC(C)=O)C(OC(C)=O)C(OC(C)=O)C3OC(C)=O)c(=O)c2C#N)cc1 (stereo unspecified),-18.1%,-12.2%,-6.3%,-16.3%,16.4%,14%
O=CNc1ccccc1-c1ccccc1,-33.3%,-15%,-18%,-17.1%,-0.15%,2.55%
O=C(CCCN1CC=C(n2c(=O)[nH]c3ccccc32)CC1)c1cccs1,50.6%,29.2%,32.4%,19.9%,33.1%,42.8%
CCCCOc1ccc(/C=C/C(=O)OCC(CC)CCCC)cc1 (stereo unspecified),-10.2%,-6.2%,12.4%,-63.4%,12.2%,-9.05%
Cc1ccc2c(=O)cc(-c3cccc(F)c3)[nH]c2n1,-4.9%,-0.9%,-11%,23.9%,-6.25%,-16.4%
CNC(=O)n1c(N)nc(-c2ccccc2)c1-c1ccccc1,14.3%,4.55%,18.4%,1.7%,-22.1%,-46.9%
O=C(Nc1ccccc1C/C(=N/O)c1ccc2c(c1)OCO2)c1ccccc1,51.5%,0.4%,54.1%,-32%,3.55%,23.4%
COC1(OC)CC2C(=O)N(Cc3ccccc3)C1C(S(=O)(=O)c1ccccc1)C2C(C)S(=O)(=O)c1ccccc1 (stereo unspecified),14.1%,-0.55%,-24%,-35%,-26.7%,5%
O=C1c2cccc3c(Br)ccc(c23)C(=O)N1CCCN1CCOCC1,63.5%,77.7% (active),80.2% (active),86.7% (active),92.5% (active),60.2%
OCCCOc1ccc2ccccc2c1,21.4%,10.2%,28.4%,3.95%,-7.25%,9.85%
ClCCOC(CCl)OCCCl,24.1%,6.9%,22.1%,20.4%,6.5%,14.5%
CC1CC[C@]2(C(=O)O)CCC3(COC(=O)/C=C\c4ccc(O)cc4)C(=CCC4[C@@]5(C)CC[C@H](O)C(C)(C)C5CC[C@]43C)[C@@H]2[C@H]1C (stereo partly specified),-1.9%,1.35%,-1.65%,5.55%,-3.1%,-17.8%
c1ccc(CN2COc3ccc4c5c(ccc4c3C2)OCN(Cc2ccccc2)C5)cc1,-13.1%,-5.45%,-6.7%,-21.6%,2.05%,-17.7%

# Reference: PubChem BioAssay (NCI)
